Out of some 190,000 compounds screened, about 930 (0.49%) were called active.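 Rule for the calls: active = z-score of insulin promoter reporter brightness in nuclei below -3 at 5 µM, with at least 500 cells counted; inconclusive = wells with under 500 cells, flagged as toxic or sparse; inactive = the rest.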 Some of the results follow. Measured potencies and affinities stand elsewhere.
assay: decrease of insulin promoter-GFP reporter – imaging, high-content screening, mouse beta cells (AID 1628); conditions: MIN6 insulin promoter GFP reporter, at 5 µM, stronger effect = lower value

| SMILES | z-score |
| --- | --- |
| COC(=O)c1cc(-c2c(C)oc3cc(O)ccc3c2=O)c(C)o1 | 0.55 (inactive) |
| N#Cc1c(C(F)(F)F)cc(-c2ccccc2)nc1SCc1nc(N)nc(N2CCOCC2)n1 | 15.4 (inactive) |
| CC(=O)Nc1ccc2nc(NC(=O)COc3cccc(C)c3)sc2c1 | 1.98 (inactive) |
| S=C(Nc1ccc(Nc2ccccc2)cc1)Nc1ccccn1 | -3.32 (active) |
| Cc1cc(-c2cccs2)c2c(N)c(C(=O)c3ccc4c(c3)OCO4)sc2n1 | 4.7 (inactive) |
| O=C(Nc1ccc(N2CCN(C(=O)c3ccccc3)CC2)c(Cl)c1)c1ccc(Br)o1 | -3.01 (active) |
| CN1CC=C2C(C#N)=C(N)C(C#N)(C#N)C(c3cccc(Cl)c3Cl)C2C1 (stereo not drawn) | 14.1 (inactive) |
| CSc1ccc(NC(=O)Nc2cccn(Cc3ccccc3)c2=O)cc1 | -5.72 (active) |
| Cc1ccc(NC2=NCC(=O)N2C2CCCC2)c(C)c1 | 0.57 (inactive) |
| O=C(O)CCCCCCCCCCCc1ccccc1 | 0.16 (inactive) |
| CCC(Sc1nnc(C)s1)C(=O)Nc1nccs1 (stereo not drawn) | 1.54 (inactive) |
| C[C@@H](C(=O)Nc1ccc2ccccc2c1)[C@H]1C[C@]1(C)[C@H](NC(=O)c1cnccn1)c1ccccc1 | -4.74 (active) |
| CCOC(=O)N1CCN(C(=O)NC2CCCCC2)CC1 | 3.74 (inactive) |
| COc1ccc(OCCC(=O)NC2CCCCC2)cc1 | -3.45 (active) |
| COc1ccc(-c2cc(C(=O)Nc3cc(S(=O)(=O)N4CCOCC4)ccc3N3CCOCC3)c3ccccc3n2)cc1 | -3.45 (active) |
| Cc1cc(N2CCOCC2)ccc1/C=C1/SC(=O)NC1=O | 1.71 (inactive) |
| O=C1C=C(Nc2ccc(O)cc2)CC(c2ccco2)C1 (stereo not drawn) | 6.78 (inactive) |
| C#CC(C)(C)NC(=O)CSc1nc2c(c(=O)n(C)c(=O)n2C)n1CCCC | -7.25 (active) |
| Cc1ccc(C(=O)SC2=NCCS2)cc1 | 1.97 (inactive) |
| CNC(=O)C1CC(=O)N/C(=N/N=C(\C)c2cccs2)S1 (stereo not drawn) | 3.72 (inactive) |
| COc1ccc(CC(=S)N2CCOCC2)cc1 | -4.87 (active) |

| SMILES | z-score |
| --- | --- |
| CCC(=O)Nc1ccc2c(c1)ncn2-c1ccccc1 | 4.96 (inactive) |
| O=C(CSc1ccc2nnc(CCNC(=O)c3ccccc3)n2n1)Nc1ccccc1 | 2.32 (inactive) |
| CCN1/C(=C/c2ccc3cc(C)ccc3[n+]2CC)Sc2ccccc21 | 16.5 (inactive) |
| CCCCn1c(=N)n(CCOc2ccc(C)cc2)c2ccccc21 | -3.46 (active) |
| COc1ccccc1NC(=O)/C=C1\SCC(=O)N1C | 4.67 (inactive) |
| CN1CCN(C(=O)/C(=C\c2cccs2)NC(=O)c2ccco2)CC1 | -6.33 (active) |
| CCCN1C=CC(=CC=C(C#N)C#N)C=C1 | 4.99 (inactive) |
| O=c1c2nnn(Cc3ccccc3)c2ncn1C/C=C/c1ccccc1 | -5.83 (active) |
| COC(=O)[C@@H](NC(=O)Nc1cccc(OC)c1)C(C)C | 3.01 (inactive) |
| CCOC(=O)c1cc2c(ccn2C)n1CC(=O)N1CCC(Cc2ccccc2)CC1 | -3.62 (active) |
| CSc1nsc(/C=C/Nc2ccc(C)cc2)c1C#N | 3.5 (inactive) |
| CS(=O)(=O)N(CCc1ccccc1)CC(=O)N1CCN(Cc2ccccc2)CC1 | 0.33 (inactive) |
| Cc1ccc(Nc2nc(Cl)c(C=O)s2)cc1Cl | 6.83 (inactive) |
| Cc1cccc(NC(=O)/C=C/c2ccc([N+](=O)[O-])s2)c1 | 9.92 (inactive) |
| Cc1[nH]n(-c2ccc([N+](=O)[O-])cc2)c(=O)c1C=NCCN1CCN(C(=O)c2ccccc2F)CC1 | 4.48 (inactive) |
| CNC(=O)c1c(NC(=O)c2ccc(S(=O)(=O)N3CCCc4ccccc43)cc2)sc2c1CCN(C)C2 | 8.33 (inactive) |
| O=C(c1csc2ccccc12)N1CCCCCC1 | -4.36 (active) |
| CCN(C(=S)NCCOC)c1cccc2ccccc12 | -3.13 (active) |
| CCN(c1ccccc1)S(=O)(=O)c1ccc(C(=O)Nc2nnc(C3CC3)o2)cc1 | -3.06 (active) |
| CN1CCN(Cc2nc(N)nc(Nc3ccc4c(c3)OCCO4)n2)CC1 | 4.73 (inactive) |
| N#Cc1cc([N+](=O)[O-])ccc1N1CCCC1 | -5.65 (active) |

| SMILES | z-score |
| --- | --- |
| CCN(CC)CCCOC(=O)C(c1ccccc1)c1ccccc1 | 0.01 (inactive) |
| Cc1ccc(NC(=O)/C=C/c2ccc([N+](=O)[O-])s2)c(C)c1 | 13.3 (inactive) |
| COc1cc(OC)cc(C(=O)N2CCC(N3CCCCCC3)CC2)c1 | 1.84 (inactive) |
| CCOc1ccccc1CNC(=O)c1cn(C)c(=O)c2c1c1ccccc1n2C | 1.59 (inactive) |
| CCS(=O)(=O)c1ccc2oc(SCC(=O)NC3CCCC(C)C3C)nc2c1 (stereo not drawn) | 4.28 (inactive) |
| CCOC(=O)CNC(=O)c1cn(C)c(=O)c2cc(OC)c(OC)cc12 | 3.18 (inactive) |
| C/C(=N\NC(=O)c1cccc(N/N=C(\C)c2cc(O)ccc2O)c1)c1cc(O)ccc1O | -4.19 (active) |
| COc1ccccc1NS(=O)(=O)c1cc(NC(=O)c2ccc(=O)[nH]c2)ccc1N1CCOCC1 | -4.48 (active) |
| CN(C)c1ccc(/C=C/C(O)=C2/C(=O)N(C)C3(C)CC2c2ccccc2O3)cc1 (stereo not drawn) | 3.04 (inactive) |
| Cc1cccc(NC(=O)C2CCCN(C(=O)NC3CCCCC3)C2)c1C (stereo not drawn) | -3.03 (active) |
| CC1CCc2nc3ccccc3c(C(=O)OCC(=O)N3CCc4ccccc43)c2C1 (stereo not drawn) | -7.27 (active) |
| CC(=O)Nc1cccc(C(=O)/C=C/c2ccc(N(C)C)cc2)c1 | 12.5 (inactive) |
| Cc1cc2oc(=O)cc(CN3CCN(C/C=C/c4ccccc4)CC3)c2cc1O | -3.48 (active) |
| O=C(NCc1ccccn1)C(=O)NCC(c1ccco1)N1CCN(c2ccc(F)cc2)CC1 (stereo not drawn) | 1.32 (inactive) |
| C#CCOCCOCCOCCNc1nc(N2CCN(C(=O)[C@H](CCCCN)n3cc(CCCC)nn3)CC2)nc(N2CCN(C(=O)[C@H](CCCCN)n3cc(CCCC)nn3)CC2)n1 | -4.64 (active) |
| CCN(CC)c1ccc2cc(-c3nc4ccccc4[nH]3)c(=O)oc2c1 | 17.2 (inactive) |
| CCCNC(=O)Cn1cnc2sc(C(=O)N3CCN(Cc4ccc5c(c4)OCO5)CC3)c(C)c2c1=O | 3.66 (inactive) |
| CCN(CC)c1ccc2cc(C(=O)Nc3ccccn3)c(=O)oc2c1 | 6.12 (inactive) |
| CN(C)/C=C1/Nc2ccccc2C1=O | 4.71 (inactive) |
| CCC(=O)c1ccc(O)c(OC)c1 | -1.5 (inactive) |
| Cc1cc(Cl)cc(C)c1OCCCCn1ccnc1 | -4.53 (active) |

Reference: PubChem BioAssay AID1628 (Sanford-Burnham Center for Chemical Genomics, 2009)
